Only some compounds are listed: those with a hit (about 7.9% of all), similar ones and a draw of the others.
Marburg entry inh: Marburg virus entry inhibition. Marburg virus pseudotyped entry inhibition, cell reporter. Potency, µM (titrated, usually from 37.8 µM), hits mostly inhibitors. 1.8% of 300,000 active. AID 540276; calls by dose curve; tested in HEK293 cells
HCV inh: HCV inhibition | 3.4% of 340,000 active | AID 651820 | Huh7.5.1 HCVcc-Cre infection, luciferase reporter, 44 h | Potency, µM (titrated, usually from 41.8 µM), usual class: inhibitors; active = well fitted inhibition curve with a large enough effect; inconclusive = small, poorly fitted or top-dose-only effect, or another doubt; inactive = no such curve, though single readings can be large or run the other way
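A cell-based infection assay in which seeded cells (1,000 per well) receive test compound after 4 h, are inoculated with HCVcc-Cre at approximately 0.5 moi, and are incubated 44 h before luminescence detection.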
LASV entry inh: inhibitors of Lassa virus binding or cell entry; Lassa virus pseudotype entry inhibition, cell reporter; Potency, µM (series often up to 37.9 µM), most hits filed as inhibitors; 1.2% of 300,000 active; AID 540256; calls by dose curve; tested in HEK293 cells; note: nearly all actives have a fitted effect of over 50% in size
FMDV antiviral: antivirals against foot and mouth disease virus | FMDV antiviral cell-based qHTS | 1.2% of 410,000 active | Potency, µM (series often up to 57.9 µM), hits mostly inhibitors; calls by dose curve; tested in HEK293T cells; note: read-out not given here; nearly all actives have a fitted effect of over 45% in size
HCMV inh: blocks human cytomegalovirus replication; HFF cells, HCMV-luciferase reporter, 72 h; hits give low values; activity change, negative = inhibition, % at 57.5 µM; 4.5% of 410,000 active; in the data active = activity change below about -60%; inconclusive = no clear call, values can overlap the other calls; inactive = above about -39%
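Steps: HFFs plated, 16 h 37C; compounds added; HCMV-luciferase added to MOI 1 PFU/cell; 72 h 37C; OneGlo reagent, 5 min room temperature; luminescence read, normalized to controls.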
A number is an active result; . = inactive; ? = inconclusive; / = no result shown; ! = not active in a repeat.

SMILES	Marburg entry inh	HCV inh	LASV entry inh	FMDV antiviral	HCMV inh
COc1ccc(/C=N/OCC(=O)NC(c2ccccc2)c2ccccc2)c(OC)c1	?	?	2.24µM	?	.
CN(C)c1ncc2nc(-c3cccs3)c(=O)n(-c3ccccc3)c2n1	/	/	/	.	/
CCOc1ccc(-n2c(C)cc(C(=O)CCl)c2C)cc1	?	?	10µM	28.2µM	-92.0
COC(=O)c1ccccc1	/	/	/	/	.
CCOc1ccc(N(C)S(=O)(=O)c2ccc(-c3cc(C)no3)s2)cc1	/	10µM	/	?	.
CCCc1nc2ccccc2c(=O)n1-c1ccccc1OC	?	.	?	.	.
O=C1c2ccc3c4c(ccc(c24)C(=O)N1c1cccc(O)c1)C(=O)N(c1cccc(O)c1)C3=O	.	5µM	/	?	-88
COc1ccc(S(=O)(=O)Nc2ccc3c(c2)CCCN3S(=O)(=O)c2ccc(C)cc2)cc1F	/	/	?	.	-63.9
Cc1ccc(NS(=O)(=O)c2ccc3c(c2)CC(=O)N3)cc1F	.	.	.	.	-62.4
COc1ccc(-c2csc(N3C(=O)C4C5c6ccccc6C(c6ccccc65)[C@@H]4C3=O)n2)cc1 (some centres undefined)	.	.	.	.	?
COc1ccc(-c2nn(-c3ccccc3)cc2/C=N/Nc2ccc3ccccc3n2)cc1OC	?	10µM	?	?	.
COc1cccc(CNc2nc3cc(-c4cnn(Cc5ccccc5)c4)sc3c(=O)n2C)c1	/	/	/	14.1µM	-82.1
COc1ccc(Nc2nccc3[nH]c(-c4cccc(F)c4)cc23)cc1	/	/	/	/	.
O=C1C=C(c2ccccc2)C[C@H](c2cccs2)[C@H]1n1nnc([N+](=O)[O-])n1	2µM	?	?	.	?
Cc1onc(-c2ccccc2)c1C(=O)NCCN1Cc2ccccc2OC(c2ccsc2)C1 (centres undefined)	/	/	/	.	/
CC1=C(C(=O)OCC2CCCO2)C(c2ccc(C)o2)C2=C(CC(c3ccc(N(C)C)cc3)CC2=O)N1 (centres undefined)	.	?	/	/	/
Nc1ncnc2c1ncn2C1C=C(CO)C(O)C1O (centres undefined)	?	?	0.25µM	.	/
CCCC/C(O)=C/c1nc2ccccc2[nH]c1=O	.	.	.	.	-79
Cc1cccc(NS(=O)(=O)c2ccc3c(c2)CC(C)N3C(=O)C2CCC2)c1C (centres undefined)	/	/	?	.	?
Cc1ccc(NC(=O)C2CCCN(S(=O)(=O)c3ccc4c(c3)oc(=O)n4C)C2)cc1Cl (centres undefined)	.	/	.	?	.
CCN(CC)CCOc1ccc(/C(=C(/Cl)c2ccccc2)c2ccccc2)cc1	/	7.94µM	/	?	-70.5!
CC(C)C[C@@H](CO)N1CCN(CC(C)C)CCC1=O	/	.	/	.	.
O=C(N/N=C\c1ccc([N+](=O)[O-])s1)C1COc2ccccc2O1 (centres undefined)	/	10µM	/	.	.
O=C1NC[C@H](CCCCN2C[C@H](Cc3ccccc3)N(CCC3CCCCC3)C(=O)C2=O)N(CCC2CCCCC2)C1=O	/	/	/	39.8µM	.
C/C(=N\OC(=O)NC(C)C)c1sc(-c2ccc(Cl)cc2)nc1C	?	?	?	.	.
SMILES	Marburg entry inh	HCV inh	LASV entry inh	FMDV antiviral	HCMV inh
O=C1/C(=C\c2ccccc2)C[C@@]2(O)[C@H]3Cc4ccc(O)c5c4[C@@]2(CCN3CC2CC2)[C@H]1O5	/	/	/	10µM	/
CCOC(=O)c1ccc(Nc2nc(=O)c3cccnc3s2)cc1	2.06µM	/	.	.	?
O=C1OC(c2ccccc2)=NC12CC2c1ccc(Cl)cc1 (centres undefined)	?	.	?	28.2µM	.
COc1ccc(CN2CCC(=O)N([C@H](CO)CC(C)C)CC2)cc1OC	/	.	/	.	-68
COc1cc(Br)cc(/C=N/N(CCO)C2=NS(=O)(=O)c3ccccc32)c1OC	3.98µM	?	.	?	.
COc1ccc(NC(=O)C2CCN(c3cc(-c4ccccc4)nc4ncnn34)CC2)cc1OC	.	.	?	?	-89
O=C(c1ccccc1)C(CN1CCCCC1)c1ccccc1 (centres undefined)	?	?	?	28µM	-68
COc1ccc(/C=N/OCC(=O)NCC(C)C)c(OC)c1	.	.	.	.	.
CCC1CN(CCNC(=O)c2cccnc2OC)Cc2cc(OC)ccc2O1 (centres undefined)	/	/	/	.	/
O=C(CNC(=O)c1ccc(F)cc1)N/N=C/c1cc(Br)ccc1OCc1ccccc1	?	?	.	.	.
Cn1c(N)c(C(=O)/C=C/c2ccccc2)c(=O)[nH]c1=O	?	.	.	.	.
O=C1c2ccc3c4c(ccc(c24)C(=O)N1NC(=O)C(F)(F)F)CC3	.	.	.	/	.
O=C(COC(=O)c1c2c(nc3ccccc13)/C(=C\c1cccs1)CCC2)Nc1ccccc1	?	?	?	.	.
Cc1cc(C)c(NC(=O)C2CCN(C(=O)N3CC(C)Oc4ccc(Cl)cc43)CC2)c(C)c1 (centres undefined)	/	/	?	?	.
CCc1cc(C(=O)OC)c(NC(=O)CN2CCN(C(=O)c3ccco3)CC2)s1	.	/	?	?	.
Cc1cc(C)c(C)c(S(=O)(=O)N2CCC(C(=O)N3CCN(c4ccc(F)cc4)CC3)CC2)c1C	?	?	.	.	.
CCc1c2c(nc3ccc(OC(=O)N4CCC(N5CCCCC5)CC4)cc13)-c1cc3c(c(=O)n1C2)COC(=O)[C@]3(O)CC	/	.	/	.	-92.2
O=C(CNC(=O)c1ccccc1Cl)OCc1cc(=O)n2ccsc2n1	/	/	.	.	.
O=S(=O)(c1ccc2ccccc2c1)N1CCN=C1SCc1cccnc1	/	.	/	.	.
COCCNC(=O)c1cnn2c1NC(c1ccco1)CC2C(F)(F)F (centres undefined)	.	.	.	.	.
COC(=O)c1nnn(-c2ccc(F)c(Cl)c2)c1C(=O)OC	.	.	.	.	.
Cn1nnc2c[n+](CC(=O)c3ccc(Cl)cc3)cc(Br)c21	?	?	?	?	-96.0
COc1ccc(C2CC(c3ccccc3)=NN2C(=O)COC(=O)c2nc3nc(C)cc(C)n3n2)cc1 (centres undefined)	.	10µM	.	.	.
Cc1ccc(OCc2ccc(C(=O)Nc3cc(C)on3)o2)c([N+](=O)[O-])c1	/	.	/	.	.
CN(C)S(=O)(=O)N1CCC(c2ccc(F)cc2)C(COc2ccc3c(c2)OCO3)C1 (centres undefined)	2.82µM	?	?	.	.
SMILES	Marburg entry inh	HCV inh	LASV entry inh	FMDV antiviral	HCMV inh
COc1ccc(OCC(NS(=O)(=O)c2ccc(-n3cnnn3)cc2)C(C)C)cc1 (centres undefined)	/	39.8µM	/	.	.
Cc1oc(-c2ccccc2NC(=O)c2ccccn2)nc1CNC(=O)c1cccc(C#CC(C)(C)O)c1	/	/	/	.	/
COc1ccc(O)c(C(=O)N2CCC3(CC2)c2ccccc2[C@@H](NC(=O)c2ccccn2)[C@@H]3OC)c1	/	/	/	.	/
Cc1ccc(C)c(-c2nnc(NC(=O)c3ccc([N+](=O)[O-])o3)o2)c1	.	?	?	.	-74
CC(C)(C)OC(=O)N1CCC[C@H]1c1nnc(SCc2ccc(Cl)cc2Cl)o1	8.9µM	?	?	40µM	.
CN(C(=O)c1cc2c(=O)n3ccccc3nc2n1C)c1ccccc1	/	/	.	.	.
Cc1ccc(CN2CC(C(=O)Nc3ccc(C)c(S(=O)(=O)N4CCCCC4)c3)CC2=O)cc1 (centres undefined)	?	?	?	.	-66
O=c1[nH]c(Nc2nc3ccccc3o2)nc2c1CCCC2	6.5µM	.	5.2µM	/	-99
COc1ccc(NC(=O)c2cccc3c(=O)c4c([nH]c23)CCCC4)cc1	.	/	?	.	.
C/C(=N\Nc1cc(C(F)(F)F)ccc1Cl)c1ccncc1	.	13µM	/	.	.

Bioassay records deposited in PubChem by National Center for Advancing Translational Sciences (NCATS).
